Hits are enriched below; roughly 5.9% of the tested compounds scored in any of these assays.
ABHD5-PLIN5 inh – ABHD5-PLIN5 interaction inhibitors, primary screen, cell lysate, split luciferase complementation, luminescence; Perilipin-5 (Homo sapiens) + 1-acylglycerol-3-phosphate O-acyltransferase ABHD5 (Homo …; Split G. princeps luciferase complementation, 4 h; inhibition, % at 4 µM; 360,000 tested, 0.78% active;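 active = inhibition above the mean inhibition across every tested compound plus 3 SD, cut at about 22% in these data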;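 note: 0% = DMSO only wells and the 100% control is not disclosed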
Target sequence (Q00G26 whole entry, looked up): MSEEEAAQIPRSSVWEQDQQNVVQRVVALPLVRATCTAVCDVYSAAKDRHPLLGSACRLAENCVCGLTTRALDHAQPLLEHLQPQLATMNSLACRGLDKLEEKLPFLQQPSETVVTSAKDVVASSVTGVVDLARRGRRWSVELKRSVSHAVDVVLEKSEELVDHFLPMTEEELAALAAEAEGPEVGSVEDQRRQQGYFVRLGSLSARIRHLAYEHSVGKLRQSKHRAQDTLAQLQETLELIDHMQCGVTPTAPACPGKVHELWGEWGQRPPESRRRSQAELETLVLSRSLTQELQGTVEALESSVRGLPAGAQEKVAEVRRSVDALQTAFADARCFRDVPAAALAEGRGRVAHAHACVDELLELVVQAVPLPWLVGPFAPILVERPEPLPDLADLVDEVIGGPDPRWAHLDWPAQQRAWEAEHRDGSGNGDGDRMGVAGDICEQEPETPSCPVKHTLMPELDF
Target sequence (Q8WTS1 whole entry, looked up): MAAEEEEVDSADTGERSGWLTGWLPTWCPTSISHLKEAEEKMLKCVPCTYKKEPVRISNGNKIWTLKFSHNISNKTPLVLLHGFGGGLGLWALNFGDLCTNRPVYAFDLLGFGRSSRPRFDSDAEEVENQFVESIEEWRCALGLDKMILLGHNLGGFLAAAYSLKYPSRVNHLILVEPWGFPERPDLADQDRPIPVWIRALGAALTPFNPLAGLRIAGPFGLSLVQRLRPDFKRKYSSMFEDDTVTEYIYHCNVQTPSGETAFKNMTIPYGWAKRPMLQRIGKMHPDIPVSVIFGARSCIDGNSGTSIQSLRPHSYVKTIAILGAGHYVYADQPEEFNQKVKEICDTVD
PRMT1 FP inh – PRMT1 methyltransferase inhibitors, primary screen, biochemical, fluorescence polarization. 370,000 tested, 1.3% active. recombinant PRMT1, activity-based probe fluorescence polarization. inhibition, % at 2.79 µM;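 active = inhibition above about 21% made by adding two undisclosed values, limit read from the data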
rCAG binder – binders of r(CAG) RNA repeats, primary screen, biochemical, fluorescence; r(CAG) RNA repeat, TO-PRO-1 dye displacement fluorescence; inhibition, % at 3 µM; 370,000 tested, 1.3% active;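 active = inhibition above the plate cutoff, the mean of all test compounds on that plate plus 3 SD, cut at about 35% in these data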;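 note: 0% = DMSO alone and 100% = 100 µM mitoxantrone as full dye displacement; higher means more dye released from RNA so lower well fluorescence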
LANA-H2B inh – blockers of LANA interaction with H2A/H2B – biochemical, FP readout, HTS, primary screen. inhibition, % (no concentration beside the values). cell-free LANA-H2A/H2B peptide, fluorescence polarization. AID 2629, 2010. 320,000 tested, 0.6% active; in the data active = inhibition mostly above about 10%, no sharp cut-off; inactive = mostly below about 6.7%
ALR H2O2 inh – inhibitors of human ALR sulfhydryl oxidase, primary screen, biochemical, H2O2 detection, HRP-luminol luminescence, single point. FAD-linked sulfhydryl oxidase ALR (Homo sapiens), P55789. purified ALR, DTT oxidation. inhibition, % (no concentration beside the values). 290,000 tested, 3.8% active;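 active = mean replicate inhibition above about 79%, with every replicate also reaching it, limit read from the data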
Rtt109 Vps75 – inhibitors of C. albicans Rtt109/Vps75 HAT, primary screen, biochemical, ThioGlo CoA-SH fluorescence, plate reader | inhibition, % at 34.9 µM | purified Rtt109/Vps75, 4 h | Histone acetyltransferase RTT109 (Candida albicans (strain SC5314 / ATCC MYA-2876)), … | 330,000 tested, 0.16% active | AID 540336, 2011;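 active = inhibition of at least 50% in every replicate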
Numbers without * were called inactive.

What do the screens show for `COc1cccc([C@@H]2NC(=O)C/C=C/[C@H](C)[C@H](c3cccc(OC)c3)NC(=O)C/C=C/[C@@H]2C)c1`?
PRMT1 FP inh: -1; rCAG binder: 6

What do the screens show for `CCOc1ccccc1NC(=O)C(OC(=O)c1ccccc1NS(=O)(=O)c1cccs1)c1ccccc1` (stereo not given)?
ABHD5-PLIN5 inh: 6; PRMT1 FP inh: -4; rCAG binder: 6; LANA-H2B inh: 0; ALR H2O2 inh: -26; Rtt109 Vps75: 26

How did CN(C)c1ccc(CNS(=O)(=O)c2ccc3c(c2)NC(=O)CS3)cc1 do in these assays?
ABHD5-PLIN5 inh: -4; PRMT1 FP inh: 5; rCAG binder: 7; LANA-H2B inh: 4; ALR H2O2 inh: 99*; Rtt109 Vps75: 5

How did O=C(Nc1nnc(S(=O)(=O)N2CCCC2)s1)c1ccccc1Br do in these assays?
ABHD5-PLIN5 inh: -4; PRMT1 FP inh: 3; rCAG binder: 9; LANA-H2B inh: 4; Rtt109 Vps75: 3

How did CCN1CCN(C(=O)/C=C/c2ccc(C)o2)CC1 do in these assays?
ABHD5-PLIN5 inh: -1; PRMT1 FP inh: 2; rCAG binder: 0; LANA-H2B inh: 8; ALR H2O2 inh: -7; Rtt109 Vps75: 1

How did COc1ccc([C@@H]2CC=C(C(=O)O)[C@H](c3ccc(F)cc3)N2S(=O)(=O)c2ccc(C)cc2)cc1OC do in these assays?
ABHD5-PLIN5 inh: -12; PRMT1 FP inh: -1; rCAG binder: 26; LANA-H2B inh: 3; ALR H2O2 inh: 2; Rtt109 Vps75: -10

How did O=C1CC2(CCN(C(=O)c3cccc(Br)c3)CC2)Oc2ccccc21 do in these assays?
ABHD5-PLIN5 inh: -1; PRMT1 FP inh: 1; rCAG binder: -8; LANA-H2B inh: 19*; ALR H2O2 inh: -1; Rtt109 Vps75: 0

Results for Cc1ccc(-c2ccc(/C=N/N=C3/NC(=O)C(CC(=O)O)S3)o2)c([N+](=O)[O-])c1 (stereo not given) ?
ABHD5-PLIN5 inh: -11; PRMT1 FP inh: 1; rCAG binder: 25; LANA-H2B inh: 3; ALR H2O2 inh: 99*; Rtt109 Vps75: 16

What do the screens show for `c1ccc(NCC2OCc3ccccc3CO2)cc1`?
ABHD5-PLIN5 inh: 5; PRMT1 FP inh: -2; rCAG binder: 3; LANA-H2B inh: 3; ALR H2O2 inh: 98*; Rtt109 Vps75: 0

How did CC(NC(=O)COC(=O)c1ccccc1F)C1CC2CCC1C2 (stereo not given) do in these assays?
ABHD5-PLIN5 inh: -5; PRMT1 FP inh: -2; rCAG binder: 1; LANA-H2B inh: 0; Rtt109 Vps75: -1

What do the screens show for `COc1ccc(N(CC(=O)Nc2cccc(N(C)S(C)(=O)=O)c2)S(=O)(=O)c2ccc(C)cc2)cc1`?
ABHD5-PLIN5 inh: 5; PRMT1 FP inh: -4; rCAG binder: -1; LANA-H2B inh: -2; ALR H2O2 inh: 14

Results for C#CCOCCOCCOCCNc1nc(N2CCN(C(=O)CCCCCCCCCCNC(=O)[C@H](CCCN=C(N)N)n3cc(C[C@@H](C)CC)nn3)CC2)nc(N2CCN(C(=O)CCCCCCCCCCNC(=O)[C@@H]([C@H](C)CC)n3cc(CCCCCN)nn3)CC2)n1 ?
LANA-H2B inh: -4; ALR H2O2 inh: -7

How did C=CCn1c(COc2ccc(Cl)cc2)nnc1SCC(=O)c1ccc(-c2ccccc2)cc1 do in these assays?
PRMT1 FP inh: 8; rCAG binder: 8

What do the screens show for `CCn1c(CN2c3ccccc3Sc3ccccc32)n[nH]c1=S`?
ABHD5-PLIN5 inh: -4; PRMT1 FP inh: 14; rCAG binder: 5; LANA-H2B inh: -1; ALR H2O2 inh: 98*; Rtt109 Vps75: 10

How did Cc1cccc(CCNC(=O)CCS(=O)(=O)c2ccc(Br)cc2)c1 do in these assays?
ABHD5-PLIN5 inh: 3; PRMT1 FP inh: 0; rCAG binder: -4; LANA-H2B inh: 18*; ALR H2O2 inh: -6

What do the screens show for `CC1(C)CC(=O)c2cc(C(=O)NNc3ccccc3)c(=O)n(-c3ccccc3)c2C1`?
ABHD5-PLIN5 inh: -2; PRMT1 FP inh: 2; rCAG binder: 0; LANA-H2B inh: -6; ALR H2O2 inh: 98*; Rtt109 Vps75: 12

How did Cc1cccc(N2CCN(C(=O)c3ccc4c(c3)NC(=O)C(CSCc3ccc(F)cc3)N4)CC2C)c1 (stereo not given) do in these assays?
LANA-H2B inh: 5; ALR H2O2 inh: 97*

What do the screens show for `COc1ccc(N2CCN(C(=O)CCC(=O)NNc3nc4ccccc4c4nc(C)nn34)CC2)cc1`?
ABHD5-PLIN5 inh: 5; PRMT1 FP inh: 3; rCAG binder: 1; LANA-H2B inh: 9; ALR H2O2 inh: 99*; Rtt109 Vps75: 15

Results for CCOC(=O)c1sc(NC(C)=O)nc1C ?
ABHD5-PLIN5 inh: 4; PRMT1 FP inh: 15; rCAG binder: 1; LANA-H2B inh: 8; ALR H2O2 inh: -1; Rtt109 Vps75: 7

What do the screens show for `Cc1ccc(S(=O)(=O)N2CCC(=O)N([C@H](COCc3ccc(Cl)cc3)C(C)C)CC2)cc1`?
ABHD5-PLIN5 inh: -3; PRMT1 FP inh: 3; rCAG binder: 2

Results for Cc1ccc(S(=O)(=O)Oc2ccccc2/C=N/N=C(N)N)cc1 ?
ABHD5-PLIN5 inh: 8; PRMT1 FP inh: -3; rCAG binder: 17; LANA-H2B inh: 38*; ALR H2O2 inh: -12; Rtt109 Vps75: 14

What do the screens show for `Cc1cccc(N2CCN(C(=O)c3ccc(CS(=O)Cc4cccc(Cl)c4)o3)CC2)c1C` (stereo not given)?
ABHD5-PLIN5 inh: 8; PRMT1 FP inh: -2; rCAG binder: -1; LANA-H2B inh: 6; ALR H2O2 inh: 100*; Rtt109 Vps75: 27

Results for COC(=O)[C@]12C[C@H](CC(=O)NCc3ccc(C)o3)C(=O)N(Cc3ccc(Cl)cc3Cl)C1=C[C@H](C(C)(C)C)O[C@@H]2C ?
PRMT1 FP inh: 4; rCAG binder: 1

Results for COc1ccc(-c2nn(CCC(=O)O)cc2CCC(=O)O)cc1 ?
ABHD5-PLIN5 inh: 0; PRMT1 FP inh: -3; rCAG binder: -1; LANA-H2B inh: 2; ALR H2O2 inh: -4; Rtt109 Vps75: -9

Results for CC(=O)/C(=N/Nc1ccccc1)N1CCOCC1 ?
ABHD5-PLIN5 inh: -6; PRMT1 FP inh: 4; rCAG binder: -1; LANA-H2B inh: 2; ALR H2O2 inh: 99*; Rtt109 Vps75: 9

What do the screens show for `NC(=O)CSc1cn(Cc2ccc(F)cc2)c2ccccc12`?
ABHD5-PLIN5 inh: -2; PRMT1 FP inh: 1; rCAG binder: 2; LANA-H2B inh: -6; Rtt109 Vps75: 4
